Source: PubChem BioAssay (Tox21)
Results filed as inconclusive are left out. Activity calls are given as the source filed them. Unless noted, calls follow the shape of the dose curve; as a rule, active = well fitted curve in the direction sought with a large enough effect in the repeat runs; inconclusive = weak or mixed curves; inactive = no such curve, though single readings can be large; an effect the other way counts as inactive or inconclusive.

Key:
[1] = A CellTox Green Cytotoxicity Assay to monitor cytotoxicity in HepG2 cells - 16 hour (AID 1224876); also: nearly all actives have a fitted effect of over 45% in size
Outline: (§1)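 First, HepG2 cells (600/well) mixed with reagent were plated; second, after 5 h at 37 C they received compounds via pintool; third, fluorescence was measured at 0 h through 40 h at 8 h intervals.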

[2] = qHTS RealTime-Glo MT Cell Viability Assay in HepG2 cells - 32 hour (AID 1224877); also: nearly all actives have a fitted effect of over 55% in size
Outline: (§2)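 Cell number in HepG2 cultures estimated from NanoLuc luminescence generated by metabolic reduction of a prosubstrate by living cells. The homogeneous, nonlytic format allowed repeated reads at 0, 8, 16, 24, 32 and 40 h of compound exposure.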

[3] = A CellTox Green Cytotoxicity Assay to monitor cytotoxicity in HepG2 cells - 24 hour (AID 1224878); also: nearly all actives have a fitted effect of over 45% in size
Outline: as §1

[4] = A CellTox Green Cytotoxicity Assay to monitor cytotoxicity in HepG2 cells - 40 hour (AID 1224879); also: nearly all actives have a fitted effect of over 40% in size
Outline: as §1

[5] = qHTS RealTime-Glo MT Cell Viability Assay in HEK293 cells - 0 hour (AID 1224880); also: top concentration of the series differs between compounds; nearly all actives have a fitted effect of over 45% in size
Outline: (§3)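 600 HEK293 cells per well, dispensed already mixed with RealTime-Glo MT reagents. Compound dosing came 5 h later. The same wells were read for luminescence at 0, 8, 16, 24, 32 and 40 h of exposure at 37 C.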

[6] = A CellTox Green Cytotoxicity Assay to monitor cytotoxicity in HEK293 cells - 32 hour (AID 1224881); also: nearly all actives have a fitted effect of over 40% in size
Outline: (§4)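 Dead-cell fluorescence measured kinetically: asymmetric cyanine dye, HEK293, 600 cells/well, 5 h settle, 23 nL cpd/DMSO, 37 C, reads 0–40 h every 8 h.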

[7] = A CellTox Green Cytotoxicity Assay to monitor cytotoxicity in HepG2 cells - 0 hour (AID 1224882); also: nearly all actives have a fitted effect of over 35% in size
Outline: as §1

[8] = A CellTox Green Cytotoxicity Assay to monitor cytotoxicity in HepG2 cells - 32 hour (AID 1224883); also: nearly all actives have a fitted effect of over 50% in size
Outline: as §1

[9] = A CellTox Green Cytotoxicity Assay to monitor cytotoxicity in HEK293 cells - 8 hour (AID 1224884); also: nearly all actives have a fitted effect of over 35% in size
Outline: as §4

[10] = qHTS RealTime-Glo MT Cell Viability Assay in HepG2 cells - 16 hour (AID 1224885); also: nearly all actives have a fitted effect of over 50% in size
Outline: as §2

[11] = qHTS RealTime-Glo MT Cell Viability Assay in HEK293 cells - 24 hour (AID 1224886); also: top concentration of the series differs between compounds; nearly all actives have a fitted effect of over 50% in size
Outline: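 Homogeneous bioluminescent viability format in HEK293 cells (600 cells/well). Following 5 h at 37 C/5% CO2, 23 nL compound was pintooled; the signal was measured repeatedly during 40 h incubation.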

[12] = qHTS RealTime-Glo MT Cell Viability Assay in HEK293 cells - 8 hour (AID 1224887); also: top concentration of the series differs between compounds; nearly all actives have a fitted effect of over 50% in size
Outline: as §3

[13] = A CellTox Green Cytotoxicity Assay to monitor cytotoxicity in HEK293 cells - 16 hour (AID 1224888); also: nearly all actives have a fitted effect of over 35% in size
Outline: as §4

[14] = qHTS RealTime-Glo MT Cell Viability Assay in HepG2 cells - 0 hour (AID 1224889); also: nearly all actives have a fitted effect of over 50% in size
Outline: as §2

[15] = A CellTox Green Cytotoxicity Assay to monitor cytotoxicity in HepG2 cells - 8 hour (AID 1224890); also: nearly all actives have a fitted effect of over 45% in size
Outline: as §1

[16] = qHTS assay to identify small molecule antagonists of the estrogen receptor alpha (ER-alpha) signaling pathway using the BG1 cell line in the presence of 0.1 nM 17-beta-estradiol - cell viability counter screen (AID 1259241); also: nearly all actives have a fitted effect of over 40% in size
Outline: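 VM7Luc4E2 cells (endogenous full-length ER-alpha, 4xERE-luciferase), cultured 5 days in charcoal-stripped serum, exposed to compounds with 0.1 nM 17beta-estradiol (final) for 22 hr at 37C. Viability read in same wells as live-cell protease fluorescence after 30 min.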

[17] = qHTS assay to identify small molecule antagonists of the androgen receptor (AR) signaling pathway using the MDA cell line in the presence of 0.5 nM R1881 - cell viability counter screen (AID 1259242); also: nearly all actives have a fitted effect of over 45% in size
Outline: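 qHTS format. MDA-kb2 (MMTV-luc, AR/GR responsive) + cpd + 0.5 nM R1881 final, 16 hr 37C/0% CO2 → CellTiter-Fluor 30 min → fluorescence intensity.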

[18] = target: Androgen receptor (Homo sapiens) (UniProt P10275); assay: qHTS assay to identify small molecule antagonists of the androgen receptor (AR) signaling pathway using the MDA cell line in the presence of 0.5 nM R1881 (AID 1259243); also: nearly all actives have a fitted effect of over 50% in size
Sequence of Androgen receptor (Homo sapiens) (P10275 whole entry, looked up): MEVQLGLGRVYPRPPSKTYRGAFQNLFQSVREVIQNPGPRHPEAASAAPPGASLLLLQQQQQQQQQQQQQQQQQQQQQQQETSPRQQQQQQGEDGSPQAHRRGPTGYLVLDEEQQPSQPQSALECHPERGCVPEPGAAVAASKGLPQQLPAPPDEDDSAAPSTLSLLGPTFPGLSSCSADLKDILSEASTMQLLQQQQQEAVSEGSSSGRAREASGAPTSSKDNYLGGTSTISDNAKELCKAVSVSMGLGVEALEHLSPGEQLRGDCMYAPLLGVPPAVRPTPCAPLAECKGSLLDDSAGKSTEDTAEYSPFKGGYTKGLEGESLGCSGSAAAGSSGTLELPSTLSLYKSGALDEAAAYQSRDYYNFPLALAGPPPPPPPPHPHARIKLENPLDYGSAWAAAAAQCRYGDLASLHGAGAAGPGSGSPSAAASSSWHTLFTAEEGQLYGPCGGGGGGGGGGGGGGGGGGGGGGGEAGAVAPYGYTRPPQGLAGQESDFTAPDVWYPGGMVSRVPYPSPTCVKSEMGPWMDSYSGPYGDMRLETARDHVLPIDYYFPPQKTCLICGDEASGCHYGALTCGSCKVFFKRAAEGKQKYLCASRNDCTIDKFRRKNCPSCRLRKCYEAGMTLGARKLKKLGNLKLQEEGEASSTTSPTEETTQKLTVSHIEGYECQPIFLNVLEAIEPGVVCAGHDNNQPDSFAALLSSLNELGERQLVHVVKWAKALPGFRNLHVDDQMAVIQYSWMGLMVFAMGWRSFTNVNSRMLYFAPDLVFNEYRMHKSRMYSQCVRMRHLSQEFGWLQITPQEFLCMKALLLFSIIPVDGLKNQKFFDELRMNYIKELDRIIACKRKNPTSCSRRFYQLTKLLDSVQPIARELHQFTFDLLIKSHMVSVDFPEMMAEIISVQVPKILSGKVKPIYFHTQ
Outline: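 Antagonist mode quantitative HTS in MDA-kb2 MMTV-luciferase cells, agonist R1881 at 0.5 nM final, 16 hr exposure at 37C and 0% CO2, luminescent detection.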

[19] = qHTS assay to identify small molecule phospholipidosis (PLD) inducers (AID 1259344; active = well fitted curve in the direction sought with a large enough effect; an effect the other way counts as inactive or inconclusive)
Outline: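 Accumulated phospholipid, stained red by LipidTOX during 24 h compound treatment of HepG2 cells at 37 C, is quantified from images as pit number and intensity, normalised per cell using Hoechst-stained nuclei.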

[20] = target: Estrogen receptor (Homo sapiens) (UniProt P03372); assay: qHTS assay to identify small molecule antagonists of the estrogen receptor alpha (ER-alpha) signaling pathway using the BG1 cell line in the presence of 0.1 nM 17-beta-estradiol (AID 1259244); also: nearly all actives have a fitted effect of over 50% in size
Sequence of Estrogen receptor (Homo sapiens) (P03372 whole entry, looked up): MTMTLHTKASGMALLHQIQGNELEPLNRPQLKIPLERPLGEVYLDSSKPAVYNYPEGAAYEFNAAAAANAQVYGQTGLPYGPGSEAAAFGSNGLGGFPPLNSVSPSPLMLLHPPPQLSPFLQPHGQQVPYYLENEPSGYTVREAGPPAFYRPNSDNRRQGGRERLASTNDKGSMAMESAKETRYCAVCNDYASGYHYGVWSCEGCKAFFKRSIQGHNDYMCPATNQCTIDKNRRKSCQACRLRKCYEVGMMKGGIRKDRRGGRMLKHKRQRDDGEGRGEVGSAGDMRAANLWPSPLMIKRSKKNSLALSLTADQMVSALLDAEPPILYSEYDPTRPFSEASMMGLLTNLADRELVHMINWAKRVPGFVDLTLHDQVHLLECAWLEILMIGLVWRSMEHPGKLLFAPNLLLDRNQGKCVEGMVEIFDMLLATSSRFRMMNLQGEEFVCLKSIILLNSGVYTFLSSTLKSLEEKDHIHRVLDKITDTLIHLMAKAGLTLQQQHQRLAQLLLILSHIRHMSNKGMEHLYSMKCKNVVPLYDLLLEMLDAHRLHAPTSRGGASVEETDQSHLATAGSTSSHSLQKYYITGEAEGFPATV
Outline: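 Reporter is a stably transfected luciferase under four estrogen responsive elements in VM7Luc4E2 cells expressing native full-length ER-alpha; inhibition of 0.1 nM (final) 17beta-estradiol-driven signal over 22 h is read by luminescence.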

Measured: Potency

CCCCC(CC)C(=O)OC(C)C (stereo not given)
not listed: [17] | [18] | [19] | [20]
inactive: all other assays above

Nc1cc(S(=O)(=O)O)ccc1S(=O)(=O)O
not listed: [18] | [19] | [20]
inactive: all other assays above

O=C1NC2NC(=O)NC2N1 (stereo not given)
not listed: [18] | [19] | [20]
inactive: all other assays above

C=C(C)C(=O)OCCCCCCOC(=O)C(=C)C
not listed: [18] | [19] | [20]
inactive: all other assays above

CCCCCC1CCCC(=O)O1 (stereo not given)
not listed: [17] | [18] | [19] | [20]
inactive: all other assays above

CCCC(C)CC (stereo not given)
not listed: [18] | [19] | [20]
inactive: all other assays above

C=C[C@@H](C)CCC=C(C)C
not listed: [18] | [19] | [20]
inactive: all other assays above

CCC(C)(CCC(C)C)C(=O)[O-].CCC(C)(CCC(C)C)C(=O)[O-].[Zn+2] (stereo not given)
not listed: [18] | [19] | [20]
inactive: all other assays above

CCCCCCCCCOCC1CO1 (stereo not given)
not listed: [18] | [19] | [20]
inactive: all other assays above

CCNC(=O)/C=C/c1cccc(Br)c1
not listed: [20]
inactive: all other assays above

C[C@H](CCC(=O)O)[C@H]1CC[C@H]2[C@@H]3[C@H](O)C[C@@H]4C[C@H](O)CC[C@]4(C)[C@H]3C[C@H](O)[C@]12C
not listed: [18] | [20]
inactive: all other assays above

OC[C@@H](O)[C@H](O)[C@@H](O)[C@@H](O)CO
not listed: [18] | [19]
inactive: all other assays above

Cc1ccccc1N1CCN(CCc2nnc3n2CCCC3)CC1
not listed: [18] | [20]
inactive: all other assays above

CO/N=C(/C(=O)N[C@@H]1C(=O)N2C(C(=O)O)=C(Cn3nnc(C)n3)CS[C@H]12)c1csc(N)n1
not listed: [18] | [20]
inactive: all other assays above

Nc1nc(=O)n([C@@H]2O[C@H](CO)[C@@H](O)[C@@H]2F)cc1I
not listed: [18] | [19]
inactive: all other assays above
